Assay outcomes (PubChem)
Most compounds without a hit are left out; they make up all but 21% or so of the library.
Pf growth 48h: inhibits P. falciparum growth in the first generation, 48 h; P. falciparum luciferase growth in erythrocytes, 48 h; Potency, µM (doses to about 28.7 µM), usual class: inhibitors; actives 5.9% (n = 310,000); active = well fitted inhibition curve with a large enough effect; inconclusive = small, poorly fitted or top-dose-only effect, or another doubt; inactive = no such curve, though single readings can be large or run the other way
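Here the parasites carry a stable luciferase gene and grow inside erythrocytes in Albumax-based RPMI medium with compound for one erythrocytic cycle. Activity is scored as loss of luminescent signal.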
NS1 function inh: inhibitors of influenza NS1 protein function; Potency, µM (series often up to 46.1 µM); actives 0.4% (n = 270,000); also: actives are rising curves; nearly all actives have a fitted effect of over 50% in size
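Growth recovery, yeast-based: influenza A NS1 expressed in S. cerevisiae causes slow growth, and suppressors are detected by OD600. The parent strain without NS1 is used as positive control.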
SARS PLP yeast: blocks SARS-CoV papain-like protease in a yeast assay | S. cerevisiae expressing SARS-CoV PLpro, growth rescue | Potency, µM (highest dose often 32.9 µM), actives largely listed as activators | actives 0.19% (n = 330,000) | AID 485353; also: nearly all actives have a fitted effect of over 55% in size
Shiga toxin inh: blocks Shiga toxin action in Vero cells; Vero cells, Shiga toxin protein synthesis inhibition reporter; inhibition, % at 38.7 µM; actives 9.2% (n = 290,000); AID 2315; in the data active = inhibition mostly above about 28%, no sharp cut-off; inactive = mostly below about 43%
Pf growth 96h: inhibits malaria parasite growth, 96 h; P. falciparum luciferase reporter growth, 96 h; AID 504834; actives 6.9% (n = 320,000); Potency, µM (series often up to 28.7 µM), actives largely listed as inhibitors; active = well fitted inhibition curve with a large enough effect; inconclusive = small, poorly fitted or top-dose-only effect, or another doubt; inactive = no such curve, though single readings can be large or run the other way
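Infected RBCs, 2% Hct / 0.05% parasitemia final; luciferase-reporter P. falciparum; cpd 96 h, 37 C, 5% CO2; luciferase detection reagent; luminescence.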
Cycloheximide cs: counter-screen hit for Shiga toxin inhibitors, cycloheximide; cell reporter, cycloheximide protein synthesis inhibition counterscreen; max response, %; actives 12% (n = 300,000); in the data active = max response mostly above about 13%, no sharp cut-off; inactive = mostly below about 14%; also: read at 38.3 µM for the half of the compounds with a filed dose
Of the large screens only hits and unclear results are named; the others gave an inactive call. Unless noted, calls follow the shape of the full dose curve.

Cc1csc(NC(=O)c2ccc(Cl)nc2)n1	Shiga toxin inh 57, Cycloheximide cs 47 (no result: Pf growth 48h)
CCOC(=O)c1[nH]c(C)c(C(=O)N2CCc3c([nH]c4ccccc34)C2c2ccccn2)c1C (stereo not given)	Pf growth 48h inconclusive, Pf growth 96h inconclusive
COc1ccc(C(=O)CC(=O)C(=O)Nc2ccc(Cl)cc2)cc1	Cycloheximide cs 14 (no result: Pf growth 48h)
COc1ccc(C(=O)Nc2cccnc2)cc1OC	Cycloheximide cs 13
CCCCNC(=O)C1=C(N)C(C(=O)Nc2ccc(C)c(S(=O)(=O)N3CCCCC3)c2)SC1=Nc1ccc(C)cc1C (stereo not given)	NS1 function inh inconclusive, Pf growth 96h 10µM (no result: Pf growth 48h)
O=C(Cc1c(Sc2ccccc2)c2ccccc2n1Cc1ccccc1)NCCO	Pf growth 48h inconclusive, Pf growth 96h inconclusive
COC(=O)/C(C#N)=C/c1c(N2CCN(c3cccc(Cl)c3)CC2)nc2c(C)cccn2c1=O	Pf growth 48h inconclusive, Pf growth 96h inconclusive
O=C(NCCc1ccccc1)N1CCCC(CNS(=O)(=O)Cc2ccccc2)C1 (stereo not given)	Cycloheximide cs 13.7
Cc1cccc(NS(=O)(=O)c2cc3c4c(c2)CC(=O)N4CCC3)c1C	Pf growth 48h inconclusive
Cc1ccc(N2C(=O)CSC2c2ccccn2)cc1Cl (stereo not given)	Pf growth 48h inconclusive, Cycloheximide cs 25
O=C(c1ccccc1)c1ccc(OC(=O)N2CCOCC2)cc1	Pf growth 96h inconclusive, Cycloheximide cs 36
Cc1nn(C)cc1/C=N/NC(=O)C(C)(C)Oc1ccc(Cl)cc1	none (no result: Pf growth 96h)
Cc1nc2c(-c3ccccc3)cnn2c(N)c1-c1ccccc1	none
COCCN(C(=O)COC(=O)C12CC3CC(CC(Cl)(C3)C1)C2)c1c(N)n(Cc2ccccc2)c(=O)[nH]c1=O	Pf growth 48h 12µM, Pf growth 96h inconclusive (no result: NS1 function inh, Shiga toxin inh, Cycloheximide cs)
CN(Cc1nc(-c2cccnc2)no1)S(=O)(=O)c1ccc2ccccc2c1	none
Cc1cccc(NC(=S)Nc2ccc(N3CCOCC3)cc2)c1C	NS1 function inh inconclusive, Cycloheximide cs 13
CSc1ncccc1C(=O)OCC(=O)Nc1ccc2c(c1)OCO2	Shiga toxin inh 35.4 (no result: NS1 function inh)
COc1cc(/C=C/C(=O)NC(C)C2CC3CCC2C3)cc(OC)c1OC (stereo not given)	Pf growth 48h inconclusive, Shiga toxin inh 101, Pf growth 96h inconclusive, Cycloheximide cs 19
CCN(CC)S(=O)(=O)c1cccc(C(=O)Nc2cc3oc4ccccc4c3cc2OC)c1	Pf growth 96h inconclusive
CCc1ccc(C2c3[nH]c4ccccc4c3CCN2C(=O)c2ccc(=O)n(C)n2)cc1 (stereo not given)	Pf growth 48h 8.3µM, Pf growth 96h inconclusive
Cc1ccc(Nc2nnc(SCC(=O)c3ccc(O)cc3O)s2)cc1	Pf growth 48h inconclusive, NS1 function inh inconclusive, Pf growth 96h 2.1µM
CC12CCC(C/C1=N\OC(=O)c1c(F)cccc1F)C2(C)C (stereo not given)	Pf growth 96h inconclusive
CCCCNC(=O)CSc1cc(=O)n(C)c2ccccc12	Pf growth 96h 0.21µM
CCCCN1c2cc(C)c(O)cc2C(C(=O)OCC)C1C (stereo not given)	Pf growth 48h 2.08µM
Cc1c(C(=O)OCC(=O)N2c3ccccc3CC2C)oc2ccccc12 (stereo not given)	Pf growth 96h inconclusive
Cc1ccc(NC(=S)NC(=O)C2CC2)c(C)c1	Shiga toxin inh 64, Cycloheximide cs 34
Cn1cc(Br)c(C(=O)Nc2sc3c(c2C(N)=O)CCCC3)n1	Shiga toxin inh 66, Pf growth 96h 4.1µM, Cycloheximide cs 35
COc1ccc(C)cc1S(=O)(=O)N(C)CC(=O)NCc1ccccn1	Pf growth 96h inconclusive
CCCCn1c(N)c(N(Cc2ccccc2OC)C(=O)c2cc(CC)c(C)s2)c(=O)[nH]c1=O	Pf growth 48h 13.1µM, Pf growth 96h inconclusive (no result: NS1 function inh, Shiga toxin inh, Cycloheximide cs)
NC(=O)c1ccc(C(=O)N/N=C(/Cc2ccccc2)c2ccccc2)cc1	Pf growth 96h inconclusive, Cycloheximide cs 26
Cc1ccc(NC(=O)CN2CCCCCC2)c(Br)c1	NS1 function inh inconclusive, Shiga toxin inh 81, Cycloheximide cs 36
COc1ccc(-c2cc(-c3ccccc3)c(C#N)c(=S)[nH]2)cc1	none
CN(C)S(=O)(=O)c1ccc(N2CCCC2)c(C(=O)N2CCN(S(=O)(=O)c3cccc(F)c3)CC2)c1	Pf growth 48h 10µM (no result: NS1 function inh, Shiga toxin inh, Cycloheximide cs)
CN=c1scc(C)n1/N=C/c1cc(Br)c(O)c(Br)c1	Cycloheximide cs 18 (no result: NS1 function inh)
CCC(=O)NC(c1ccc(OC)cc1)c1c(O)ccc2ccccc12 (stereo not given)	Pf growth 48h inconclusive
O=C1c2ccccc2C(Nc2ccc3c(c2)OCCO3)N1Cc1ccc2c(c1)OCO2 (stereo not given)	Pf growth 48h inconclusive, Shiga toxin inh 62, Cycloheximide cs 31
CCOc1ccccc1NC(=O)COc1coc(CN2CCc3ccccc3C2)cc1=O	Pf growth 96h 13µM (no result: NS1 function inh, Shiga toxin inh, Cycloheximide cs)
COc1ccc(C(=O)Nc2cccc(NC(=O)c3ccc(OC)c(OC)c3)n2)cc1OC	Pf growth 48h 10µM, Shiga toxin inh 39, Cycloheximide cs 22
COc1ccc(NC(=O)C2CCCNC2=O)cc1 (stereo not given)	Pf growth 96h 6.57µM
Cc1c(C(=O)N(CC(C)C)c2c(N)n(Cc3ccccc3)c(=O)[nH]c2=O)sc2nc3n(c(=O)c12)CCC3	Pf growth 48h 8.3µM, Pf growth 96h inconclusive (no result: NS1 function inh, Shiga toxin inh, Cycloheximide cs)
COc1ccc(CNC(=O)c2ccc(Cl)c(S(=O)(=O)N3CCOCC3)c2)cc1OC	Pf growth 48h inconclusive, Pf growth 96h inconclusive (no result: NS1 function inh, Shiga toxin inh, Cycloheximide cs)
Cc1onc(C(=O)Nc2sc3c(c2C(N)=O)CCCC3)c1[N+](=O)[O-]	Cycloheximide cs 20
CCOc1ncccc1C(=O)OCC(=O)Nc1ccc2c(c1)OCCO2	none (no result: NS1 function inh, Shiga toxin inh, Cycloheximide cs)
CCOC(=O)/C(C#N)=C/c1c(N2CCN(c3ccccc3)CC2)nc2c(C)cccn2c1=O	Pf growth 48h inconclusive, Pf growth 96h inconclusive
COc1ccccc1CNC(=O)C(CCSC)NS(=O)(=O)c1ccc2c(c1)oc(=O)n2C (stereo not given)	Pf growth 96h 2.1µM, Cycloheximide cs 52
O=C(CSc1nncs1)Nc1ccc(Cl)cc1C(F)(F)F	none (no result: NS1 function inh, Shiga toxin inh, Cycloheximide cs)
NC(=O)c1ccccc1NCC(=O)c1ccc(Cl)cc1	Pf growth 96h inconclusive (no result: Pf growth 48h)
CCCCCCCCCCCCCCOc1ccc(C(=O)O)o1	none (no result: Pf growth 48h, NS1 function inh, SARS PLP yeast, Pf growth 96h)
CC(C)Oc1cccc(C(=O)C2CCCN(S(=O)(=O)C(C)C)C2)c1 (stereo not given)	Pf growth 96h inconclusive
O=C(Nc1nn[nH]n1)c1cc(-c2ccc(Cl)c(Cl)c2Cl)nc2ccccc12	Pf growth 96h 2.3µM
CCOCCCNC(=O)Cn1cc2c(n1)CCCCC2	none
Cc1ccc(C(=O)NN2C(=O)C3C4c5ccccc5C(c5ccccc54)C3C2=O)cc1 (stereo not given)	none
O=S(=O)(NCc1ccccc1)c1ccc(-n2cccn2)cc1	Pf growth 96h inconclusive
